Drawing on the supplement of paper PMC10849652, this text covers log2 fold change for 31 targets.

About 8,800 targets were measured; listed, in parts, are those with a hit and a random draw of the rest. About 0.5% of all pairs of compound and target were hits.

Sequence of UniProt Q9NX02 (Q9NX02 whole entry, looked up): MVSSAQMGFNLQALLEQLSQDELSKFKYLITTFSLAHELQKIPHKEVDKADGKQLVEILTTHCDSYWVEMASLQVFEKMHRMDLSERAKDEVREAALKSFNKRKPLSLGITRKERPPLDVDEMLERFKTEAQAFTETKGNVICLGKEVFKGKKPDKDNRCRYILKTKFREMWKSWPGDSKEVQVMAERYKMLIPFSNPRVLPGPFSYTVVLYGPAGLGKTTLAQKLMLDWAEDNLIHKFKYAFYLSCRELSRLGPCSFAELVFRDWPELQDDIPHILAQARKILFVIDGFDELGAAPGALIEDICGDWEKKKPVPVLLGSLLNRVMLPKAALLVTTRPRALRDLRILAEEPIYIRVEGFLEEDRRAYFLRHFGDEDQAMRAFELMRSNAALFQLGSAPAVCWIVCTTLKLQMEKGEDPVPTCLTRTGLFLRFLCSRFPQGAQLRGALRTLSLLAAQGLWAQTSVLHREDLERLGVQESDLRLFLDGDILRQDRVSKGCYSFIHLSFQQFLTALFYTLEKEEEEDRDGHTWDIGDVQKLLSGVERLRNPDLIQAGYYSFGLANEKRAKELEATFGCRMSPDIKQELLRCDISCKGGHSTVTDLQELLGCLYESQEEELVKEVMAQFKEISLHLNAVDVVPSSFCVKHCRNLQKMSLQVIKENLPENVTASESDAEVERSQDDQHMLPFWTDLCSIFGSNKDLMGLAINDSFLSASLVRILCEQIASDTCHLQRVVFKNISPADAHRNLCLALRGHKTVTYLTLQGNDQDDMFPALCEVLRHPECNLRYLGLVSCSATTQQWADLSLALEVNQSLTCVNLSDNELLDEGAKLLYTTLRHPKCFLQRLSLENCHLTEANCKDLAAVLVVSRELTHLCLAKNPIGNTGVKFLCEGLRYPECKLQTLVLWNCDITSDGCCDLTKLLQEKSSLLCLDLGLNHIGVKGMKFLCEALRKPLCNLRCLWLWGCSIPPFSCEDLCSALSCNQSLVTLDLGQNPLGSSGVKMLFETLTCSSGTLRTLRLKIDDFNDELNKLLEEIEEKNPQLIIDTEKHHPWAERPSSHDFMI
Sequence of UniProt Q9HD67 (Q9HD67 whole entry, looked up): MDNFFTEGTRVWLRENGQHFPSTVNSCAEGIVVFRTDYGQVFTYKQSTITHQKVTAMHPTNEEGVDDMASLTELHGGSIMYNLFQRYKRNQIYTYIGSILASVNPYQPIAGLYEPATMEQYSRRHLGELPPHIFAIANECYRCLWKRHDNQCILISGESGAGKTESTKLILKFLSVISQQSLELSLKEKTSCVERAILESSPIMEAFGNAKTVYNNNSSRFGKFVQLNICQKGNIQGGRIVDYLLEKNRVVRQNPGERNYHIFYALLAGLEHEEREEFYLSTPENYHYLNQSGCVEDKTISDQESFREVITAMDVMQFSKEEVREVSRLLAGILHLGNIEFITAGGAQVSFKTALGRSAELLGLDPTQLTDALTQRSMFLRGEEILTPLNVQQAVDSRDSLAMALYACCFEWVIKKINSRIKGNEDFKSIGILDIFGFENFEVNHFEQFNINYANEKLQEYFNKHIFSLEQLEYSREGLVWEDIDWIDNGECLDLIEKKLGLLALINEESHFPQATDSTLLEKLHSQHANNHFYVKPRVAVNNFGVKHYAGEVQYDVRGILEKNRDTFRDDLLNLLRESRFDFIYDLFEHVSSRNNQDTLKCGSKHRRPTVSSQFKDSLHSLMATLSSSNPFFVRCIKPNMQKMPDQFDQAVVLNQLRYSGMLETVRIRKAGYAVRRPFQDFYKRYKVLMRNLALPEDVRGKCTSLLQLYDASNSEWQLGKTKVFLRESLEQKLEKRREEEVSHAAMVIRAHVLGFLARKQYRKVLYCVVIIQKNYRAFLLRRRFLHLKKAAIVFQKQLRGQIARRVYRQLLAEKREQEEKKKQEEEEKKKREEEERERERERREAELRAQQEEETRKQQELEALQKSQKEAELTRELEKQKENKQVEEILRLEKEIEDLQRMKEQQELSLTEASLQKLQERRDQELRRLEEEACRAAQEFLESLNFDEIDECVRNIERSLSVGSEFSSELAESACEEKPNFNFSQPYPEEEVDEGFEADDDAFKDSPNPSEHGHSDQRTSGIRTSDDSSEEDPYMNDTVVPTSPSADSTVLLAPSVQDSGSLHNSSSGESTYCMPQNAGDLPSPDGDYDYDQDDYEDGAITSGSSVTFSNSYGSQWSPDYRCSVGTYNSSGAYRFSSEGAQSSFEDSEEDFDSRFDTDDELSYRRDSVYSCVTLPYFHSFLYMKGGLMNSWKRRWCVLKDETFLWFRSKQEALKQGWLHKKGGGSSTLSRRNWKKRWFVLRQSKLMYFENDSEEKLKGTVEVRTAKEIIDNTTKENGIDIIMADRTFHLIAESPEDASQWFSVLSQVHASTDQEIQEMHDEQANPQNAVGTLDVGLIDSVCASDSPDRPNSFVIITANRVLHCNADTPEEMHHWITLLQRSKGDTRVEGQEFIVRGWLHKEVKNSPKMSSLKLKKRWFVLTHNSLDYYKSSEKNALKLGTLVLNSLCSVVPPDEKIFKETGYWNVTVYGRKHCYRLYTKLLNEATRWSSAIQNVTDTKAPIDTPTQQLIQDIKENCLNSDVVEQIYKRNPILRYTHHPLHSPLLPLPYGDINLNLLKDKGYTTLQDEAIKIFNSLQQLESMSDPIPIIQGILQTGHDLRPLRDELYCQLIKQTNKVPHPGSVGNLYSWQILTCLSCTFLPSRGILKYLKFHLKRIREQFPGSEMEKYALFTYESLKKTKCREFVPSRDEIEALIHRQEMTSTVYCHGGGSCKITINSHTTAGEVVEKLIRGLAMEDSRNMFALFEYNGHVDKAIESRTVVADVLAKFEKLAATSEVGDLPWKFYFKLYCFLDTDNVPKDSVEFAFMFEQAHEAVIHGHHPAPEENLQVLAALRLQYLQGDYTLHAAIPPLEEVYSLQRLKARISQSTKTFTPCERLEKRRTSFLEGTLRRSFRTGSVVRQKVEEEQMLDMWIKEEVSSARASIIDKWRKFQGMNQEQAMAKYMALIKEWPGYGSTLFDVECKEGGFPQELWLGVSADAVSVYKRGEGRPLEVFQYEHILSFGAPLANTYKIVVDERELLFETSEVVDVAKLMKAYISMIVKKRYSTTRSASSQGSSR
Sequence of UniProt Q9HBL8 (Q9HBL8 whole entry, looked up): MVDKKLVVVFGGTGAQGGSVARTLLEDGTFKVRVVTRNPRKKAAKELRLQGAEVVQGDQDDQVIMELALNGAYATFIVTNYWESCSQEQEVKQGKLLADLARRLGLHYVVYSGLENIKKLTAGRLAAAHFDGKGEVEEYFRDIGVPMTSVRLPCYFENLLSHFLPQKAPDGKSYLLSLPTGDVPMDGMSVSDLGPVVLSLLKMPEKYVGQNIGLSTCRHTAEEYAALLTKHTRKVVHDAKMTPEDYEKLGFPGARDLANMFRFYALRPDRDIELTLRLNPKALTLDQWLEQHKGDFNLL
Sequence of UniProt P43246 (P43246 whole entry, looked up): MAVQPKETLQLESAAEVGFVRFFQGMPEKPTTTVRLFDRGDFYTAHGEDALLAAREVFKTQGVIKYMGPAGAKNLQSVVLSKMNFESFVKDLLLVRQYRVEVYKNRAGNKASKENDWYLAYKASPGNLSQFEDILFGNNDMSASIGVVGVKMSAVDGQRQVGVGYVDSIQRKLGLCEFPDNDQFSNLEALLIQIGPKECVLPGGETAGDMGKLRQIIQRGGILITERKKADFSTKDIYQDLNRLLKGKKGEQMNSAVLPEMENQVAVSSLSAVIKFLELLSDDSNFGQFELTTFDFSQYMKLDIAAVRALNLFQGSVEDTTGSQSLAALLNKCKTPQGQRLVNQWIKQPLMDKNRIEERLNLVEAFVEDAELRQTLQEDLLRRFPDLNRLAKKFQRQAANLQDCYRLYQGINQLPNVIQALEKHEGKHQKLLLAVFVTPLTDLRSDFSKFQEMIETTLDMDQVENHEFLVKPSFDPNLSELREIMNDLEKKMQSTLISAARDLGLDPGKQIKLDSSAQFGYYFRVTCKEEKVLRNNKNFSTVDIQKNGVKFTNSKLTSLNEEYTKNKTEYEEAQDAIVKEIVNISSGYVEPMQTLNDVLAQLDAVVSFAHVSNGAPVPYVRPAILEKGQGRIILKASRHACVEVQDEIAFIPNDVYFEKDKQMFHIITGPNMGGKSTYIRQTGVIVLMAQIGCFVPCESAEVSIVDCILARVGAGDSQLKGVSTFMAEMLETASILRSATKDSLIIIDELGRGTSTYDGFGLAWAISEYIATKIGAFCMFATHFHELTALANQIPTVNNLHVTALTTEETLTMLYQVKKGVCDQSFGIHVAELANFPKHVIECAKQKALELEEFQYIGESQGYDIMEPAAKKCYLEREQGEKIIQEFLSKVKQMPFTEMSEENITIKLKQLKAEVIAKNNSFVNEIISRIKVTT
Sequence of UniProt Q9NZT2 (Q9NZT2 whole entry, looked up): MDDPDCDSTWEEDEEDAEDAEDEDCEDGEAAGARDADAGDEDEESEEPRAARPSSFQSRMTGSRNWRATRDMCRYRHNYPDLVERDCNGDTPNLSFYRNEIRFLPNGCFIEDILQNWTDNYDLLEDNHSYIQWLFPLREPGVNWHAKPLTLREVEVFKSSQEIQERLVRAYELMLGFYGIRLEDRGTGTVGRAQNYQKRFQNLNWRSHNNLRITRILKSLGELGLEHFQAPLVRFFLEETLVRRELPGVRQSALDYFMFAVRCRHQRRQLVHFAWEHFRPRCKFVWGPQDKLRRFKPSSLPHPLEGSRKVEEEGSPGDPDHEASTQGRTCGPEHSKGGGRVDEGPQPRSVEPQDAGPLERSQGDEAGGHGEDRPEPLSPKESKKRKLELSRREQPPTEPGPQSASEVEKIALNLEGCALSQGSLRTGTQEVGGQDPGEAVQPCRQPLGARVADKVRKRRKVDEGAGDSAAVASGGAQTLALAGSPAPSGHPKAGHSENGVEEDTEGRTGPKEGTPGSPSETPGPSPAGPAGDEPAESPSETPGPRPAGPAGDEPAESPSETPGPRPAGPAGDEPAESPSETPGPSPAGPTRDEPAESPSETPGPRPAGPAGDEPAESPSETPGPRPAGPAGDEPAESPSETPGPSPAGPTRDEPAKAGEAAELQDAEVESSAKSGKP
Sequence of UniProt P03928 (P03928 whole entry, looked up): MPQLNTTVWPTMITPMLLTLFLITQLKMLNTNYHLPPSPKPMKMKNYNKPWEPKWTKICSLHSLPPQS

Compound in the first assay: CC1=C(SC2=C1C(=N[C@H](C3=NN=C(N32)C)CC(=O)N)C4=CC=C(C=C4)Cl)C
Description: log2 fold change, soluble protein after heating vs DMSO (PISA); higher = thermal stabilisation; K562 lysate, 10 uM; active = over 0.2 and 3.5 SD of the protein, either way, in both replicates (recomputed). The method, boiled down: (§1)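 A 30 min treatment with 10 μM compound was applied to crude K562 extract at 1 mg/mL protein in PBS pH 7.4 with 1 mM MgCl2. Heating for 3 min spanned 48°C-58°C, after which aliquots were pooled, adjusted to 0.5% NP-40 at 4°C and spun at 21,000xg for 90 min. TMTpro 16plex LC-MS/MS of the supernatant, with channel sums equalised, gave values recorded as log-two fold change in thermal stability against solvent controls, from duplicates.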
With NRIP1 (UniProt P48552), the log2 fold change was 0.112 (inactive).
On the same count and under the same terms, under NCAPH2 (UniProt Q6IBW4) stands -0.001 (inactive); under OSBPL1A (UniProt Q9BXW6), 0.007 (inactive).
For P2RY1 (UniProt P47900), the log2 fold change was 0.163 (inactive).
On the same count and under the same terms, with MT-ATP8 (UniProt P03928) the figure was 0.052 (inactive); with NELFA (UniProt Q9H3P2), 0.033 (inactive).
Same read-out and setting: with MYO10 (UniProt Q9HD67) the figure was 0.104 (inactive).
Regarding NSA2 (UniProt O95478), the log2 fold change is -0.135 (inactive).
Still for that read-out and setting: with OSGEP (UniProt Q9NPF4) the figure was 0.031 (inactive); with NCAPH (UniProt Q15003), 0.015 (inactive); with MSH2 (UniProt P43246), -0.006 (inactive).
The same measure, in the same setting: with NCAPG2 (UniProt Q86XI2) the figure was -0.04 (inactive); with MTMR6 (UniProt Q9Y217), 0.01 (inactive).
On the same count and under the same terms, under OAT (UniProt P04181) stands 0.031 (inactive).
Regarding NPLOC4 (UniProt I3L3I1), the log2 fold change is 0.2 (inactive).
Still for that read-out and setting: with NR2F2 (UniProt P24468) the figure was -0.117 (inactive); with PANK2 (UniProt Q9BZ23), 0.081 (inactive); with N4BP2 (UniProt Q86UW6), 0.04 (inactive).
On the same count and under the same terms, under NLRP2 (UniProt Q9NX02) stands -0.027 (inactive); under NSUN7 (UniProt Q8NE18), -0.046 (inactive); under PAGE4 (UniProt O60829), -0.11 (inactive).
Regarding NMRAL1 (UniProt Q9HBL8), the log2 fold change was 0.049 (inactive).
On the same count and under the same terms, with NEDD8 (UniProt Q15843) the figure was -0.014 (inactive); with MYLK (UniProt Q15746), -0.161 (inactive).
The same measure, in the same setting: under OGFR (UniProt Q9NZT2) stands 0.001 (inactive).
Still for that read-out and setting: with MYOM1 (UniProt P52179) the figure was 0.088 (inactive).

Compound in a further assay: CC1=C2C(=CC=C1)N=C(N(C2=O)C3=CC=CC=C3C)CN4C=NC5=C(N=CN=C54)N
Described as above. The method, boiled down:
as §1
With NUDT6 (UniProt P53370), the log2 fold change is -0.222 (inactive).
As to NCAPH2 (UniProt Q6IBW4), the log2 fold change is 0.035 (inactive).
The same measure, in the same setting: under MT-ATP8 (UniProt P03928) stands 0.082 (inactive); under NELFA (UniProt Q9H3P2), -0.022 (inactive).
On the same count and under the same terms, with MYO10 (UniProt Q9HD67) the figure was 0.165 (inactive); with NSA2 (UniProt O95478), -0.018 (inactive).
Consider OSGEP (UniProt Q9NPF4), for which the log2 fold change is 0.036 (inactive).
With NCAPH (UniProt Q15003), the log2 fold change was 0.021 (inactive).
The same measure, in the same setting: under MXRA7 (UniProt P84157) stands -0.05 (inactive); under MSH2 (UniProt P43246), 0.028 (inactive); under NCAPG2 (UniProt Q86XI2), 0.019 (inactive).
Same read-out and setting: with MTMR6 (UniProt Q9Y217) the figure was 0.006 (inactive).
As to OAT (UniProt P04181), the log2 fold change is 0.038 (inactive).
On the same count and under the same terms, with PANK2 (UniProt Q9BZ23) the figure was -0.021 (inactive); with PAPOLG (UniProt Q9BWT3), 0.064 (inactive); with N4BP2 (UniProt Q86UW6), 0.064 (inactive).
As to PAGE2B (UniProt Q5JRK9), the log2 fold change was -0.031 (inactive).
NLRP2 (UniProt Q9NX02): the log2 fold change was -0.015 (inactive).
Same read-out and setting: with NSUN7 (UniProt Q8NE18) the figure was 0.06 (inactive); with NMRAL1 (UniProt Q9HBL8), 0.009 (inactive).
Still for that read-out and setting: with NEDD8 (UniProt Q15843) the figure was -0.047 (inactive); with MYLK (UniProt Q15746), -0.008 (inactive); with OGFR (UniProt Q9NZT2), 0.012 (inactive).
Same read-out and setting: with MYBL2 (UniProt P10244) the figure was -0.01 (inactive).
Consider MYOM1 (UniProt P52179), for which the log2 fold change was -0.111 (inactive).
